Experiment [1] is described as follows: CCTE_Simmons_MITO_inhib_resp_rate: CCTE's HepG2 Seahorse XF Respirometric Screening Assay at Inhibited Respiratory State [full ETC block], Simmons Lab (AID 2284006). The following applies: actives raise or lower the signal. The method in brief:
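Inhibited respiration was taken as HepG2 oxygen consumption after rotenone/antimycin A, which followed test-compound and FCCP injections. Chemicals were tested at seven final concentrations from 125 nM to 100 uM. Activity was fitted bidirectionally relative to DMSO.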

A short description of experiment [2]: CCTE_Simmons_MITO_viability: CellTiter-Glo Viability Assessment for CCTE's HepG2 Seahorse XF Respirometric Screening Assay [post-hoc], Simmons Lab (AID 2284007; active = hit-call score of the fitted dose curve at least 0.9, where 1 is the maximum). The method in brief:
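HepG2 cells; test chemical 7 conc. (125 nM–100 uM final) × 90 min; then luminescent ATP detection. DMSO vehicle. Positive control dichlone, 8 conc. from 10 nM to 100 uM final. Loss-of-signal endpoint.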
A general note: Cellular ATP, detected with luciferase, serves as a proxy for viable cell number.

A short description of experiment [3]: CCTE_Shafer_MEA_acute_spike_number: CCTE's Neural Acute Assay for Total Number of Spikes, Shafer Lab (AID 2284008).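 As to AC50: curve fitted for decrease in spike count so AC50 reflects inhibitors.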 The method in brief: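 Rat cortical cultures, DIV 13/15, 37 C. 40 min baseline rec, cpd 0.03-40 uM, 40 min post-dose rec. Band-pass 300-5000 Hz, spike threshold 8x rms; % change in spike count per well, DMSO neg ctrl, loss-of-signal fit.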
Experiment [4] can be described thus: CCTE_Shafer_MEA_acute_firing_rate_mean: CCTE's Neural Acute Assay for Mean Firing Rate, Shafer Lab (AID 2284009).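 Also: analyzed for loss of signal so actives lower firing rate relative to DMSO.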 The method in brief:
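Percent change in well-mean firing rate was derived from extracellular spikes detected at 8x rms noise (300-5000 Hz band-pass) before and after a 40-min compound exposure. Cultures were primary rat cortical neurons, tested at 0.03-40 uM.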

Experiment [5] can be described thus: CCTE_Harrill_HTTr_Viability_MCF7: CCTE's 6-hour Cell Viability Assessment for the High-Throughput Transcriptomics (HTTr) Platform, in MCF-7 cells cultured in DMEM + 10% fetal bovine serum, Harrill Lab (AID 2284010). The method in brief:
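Viability measured through PI dye exclusion by high-content imaging at 6 h post-dosing.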

Experiment [6] in a line: CCTE_Harrill_HTTr_Apoptosis_MCF7: CCTE's 6-hour Apoptosis Assessment for the High-Throughput Transcriptomics (HTTr) Platform, in MCF-7 cells cultured in DMEM + 10% fetal bovine serum, Harrill Lab (AID 2284011). The method in brief:
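Read-out: CellEvent Caspase 3/7 Green signal by high content imaging, gain-of-signal indicating apoptosis. MCF-7 cells, DMEM + 10% FBS, eight-point dilution series, 6 h exposure. Curves fitted bidirectionally relative to DMSO negative control.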

Experiment [7] in a line: CCTE_Shafer_MEA_acute_burst_number: CCTE's Neural Acute Assay for Single-Electrode Bursts, Shafer Lab (AID 2284013). The method in brief:
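Spontaneous network activity of primary rat cortical neurons was recorded extracellularly on microelectrode arrays at 37 C, with 40-min periods before and during exposure to 0.03-40 uM compound on DIV 13 or 15.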

A short description of experiment [8]: CCTE_Shafer_MEA_acute_burst_duration_mean: CCTE's Neural Acute Assay for Mean Burst Duration, Shafer Lab (AID 2284014).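 Also: hits are decreases in mean burst duration relative to DMSO controls.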 The method in brief: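 Read-out is the per-well percent change in mean burst duration (first to last spike within a single-electrode burst) between 40-min recordings before and after compound. Cultures were primary rat cortical neurons on MEAs, dosed at 0.03-40 uM on DIV 13 or 15.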

Experiment [9] is described as follows: CCTE_Shafer_MEA_acute_per_burst_spike_number_mean: CCTE's Neural Acute Assay for Average Number of Spikes Per Burst, Shafer Lab (AID 2284015).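 Also: hits are decreases in mean spikes per burst versus baseline.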 The method in brief:
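Primary rat cortical neurons on 48-well MEA plates, treated on DIV 13 or 15 at 0.03-40 uM. Spontaneous activity recorded 40 min before and 40 min after compound at 37 C; percent change in mean spikes per single-electrode burst per well, fitted in the loss direction versus DMSO.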

Experiment [10] can be described thus: CCTE_Shafer_MEA_acute_interburst_interval_mean: CCTE's Neural Acute Assay for Mean Interburst Interval, Shafer Lab (AID 2284016).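 Also: percent change of mean interburst interval versus each well's own pre-dose baseline; curves fitted for decrease in interburst interval relative to DMSO.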 The method in brief:
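Primary rat cortical neurons on 16-electrode MEA wells were recorded 40 min at baseline on DIV 13 or 15, then 40 min after compound (0.03-40 uM), at 37 C. Value is percent change in mean interburst interval per well, DMSO as negative control.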

Experiment [11] deals with Ratio of Nucleoli Translocation and Cytoplasm, AR (gene 367) (UniProt P10275). Briefly: UPITT_HCI_U2OS_AR_TIF2_Nucleoli_Cytoplasm_Ratio_Antagonist: University of Pittsburgh U2OS Androgen Receptor-Transcriptional Intermediary Factor 2 (AR-TIF2) Antagonism High Content Imaging Assay for Ratio of Nucleoli Translocation and Cytoplasm (AID 2283999; active = hit-call score of the fitted dose curve at least 0.9, where 1 is the maximum;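 also: antagonists lower the DHT-driven ratio of nucleolar to cytoplasmic red signal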). The method in brief:
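High-content imaging quantifies the red nucleolar:cytoplasmic fluorescence ratio in U2OS cells with AR-RFP and TIF2-GFP. Final concentrations are 20 uM (screen) or 0.195–50 uM (dose response), analysed against DHT as baseline.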

For experiment [12] the target is unchanged. Briefly: UPITT_HCI_U2OS_AR_TIF2_Nucleoli_Cytoplasm_Ratio_Agonist: University of Pittsburgh U2OS Androgen Receptor-Transcriptional Intermediary Factor 2 (AR-TIF2) Agonism High Content Imaging Assay for Ratio of Nucleoli Translocation and Cytoplasm (AID 2284000; active = hit-call score of the fitted dose curve at least 0.9, where 1 is the maximum;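 also: hits raise the red nucleolar to cytoplasm ratio above vehicle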). The method in brief: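 Read-out first: nucleolar-to-cytoplasm ratio of red (AR-RFP) signal, quantified by high-content imaging in U2OS cells co-expressing TIF2-GFP. Activity is scored as signal increase over DMSO. Single-point screening used 20 uM final (0.2% DMSO).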

Experiment [13] is described as follows: CCTE_Harrill_HTTr_CellCount_MCF7: CCTE's Cell Proliferation Assessment for the High-Throughput Transcriptomics (HTTr) Platform, Harrill Lab (AID 2284012; active = hit-call score of the fitted dose curve at least 0.9, where 1 is the maximum;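 also: count of Hoechst-stained nuclei per well by high-content imaging in MCF-7 cells; cells exposed to compound for six hours; intended direction is loss of nuclei count meaning fewer cells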). The method in brief:
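Nuclei counting (Hoechst, high content imaging) in MCF-7 after a 6 h treatment at eight concentrations. Activity fitted bidirectionally, DMSO as negative control.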

The nature of experiment [14]: CCTE_Harrill_HTTr_Viability_PRF_DMEM_24hr: (Pilot) CCTE's 24-hour Cell Viability Assessment for the High-Throughput Transcriptomics (HTTr) Platform, in MCF-7 cells cultured in phenol red-free DMEM + 10% charcoal-stripped fetal bovine serum, Harrill Lab (AID 2283980). The method in brief:
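MCF-7 cells in phenol red-free DMEM with 10% charcoal-stripped FBS, eight-point dilution series, 24 h exposure. Membrane integrity by propidium iodide exclusion with high content imaging; bidirectional fit vs DMSO.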

A short description of experiment [15]: CCTE_Harrill_HTTr_Apoptosis_DMEM_6hr: (Pilot) CCTE's 6-hour Apoptosis Assessment for the High-Throughput Transcriptomics (HTTr) Platform, in MCF-7 cells cultured in DMEM + 10% fetal bovine serum, Harrill Lab (AID 2283981). The method in brief: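 Caspase-3/7 activation read by high content imaging with CellEvent Caspase 3/7 Green in MCF-7 cells (DMEM + 10% FBS), 6 h after dosing; eight-point dilution series. Bidirectional fitting relative to DMSO baseline.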

A short description of experiment [16]: CCTE_Harrill_HTTr_Apoptosis_DMEM_12hr: (Pilot) CCTE's 12-hour Apoptosis Assessment for the High-Throughput Transcriptomics (HTTr) Platform, in MCF-7 cells cultured in DMEM + 10% fetal bovine serum, Harrill Lab (AID 2283982). The method in brief:
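MCF-7 cells in DMEM + 10% FBS, exposed 12 h to an eight-point dilution series; caspase-3/7 activation imaged with CellEvent Green. Bidirectional fit versus DMSO.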

A short description of experiment [17]: CCTE_Harrill_HTTr_Apoptosis_DMEM_24hr: (Pilot) CCTE's 24-hour Apoptosis Assessment for the High-Throughput Transcriptomics (HTTr) Platform, in MCF-7 cells cultured in DMEM + 10% fetal bovine serum, Harrill Lab (AID 2283983). The method in brief:
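MCF-7 cells in DMEM + 10% FBS, eight-point dilution series, 24 h exposure. Caspase-3/7 activation imaged by high-content imaging with CellEvent Caspase 3/7 Green. Bidirectional curve fitting against DMSO baseline.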

Experiment [18] can be described thus: CCTE_Harrill_HTTr_Apoptosis_PRF_DMEM_6hr: (Pilot) CCTE's 6-hour Apoptosis Assessment for the High-Throughput Transcriptomics (HTTr) Platform, in MCF-7 cells cultured phenol red-free DMEM + 10% charcoal-stripped fetal bovine serum, Harrill Lab (AID 2283984). The method in brief: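 MCF-7 cells in phenol red-free DMEM + 10% charcoal-stripped FBS, eight-point dilution series, 6 h exposure. Caspase-3/7 activation imaged by high-content imaging with CellEvent Caspase 3/7 Green; bidirectional fit versus DMSO baseline.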

Experiment [19] can be described thus: CCTE_Harrill_HTTr_Apoptosis_PRF_DMEM_24hr: (Pilot) CCTE's 24-hour Apoptosis Assessment for the High-Throughput Transcriptomics (HTTr) Platform, in MCF-7 cells cultured in phenol red-free DMEM + 10% charcoal-stripped fetal bovine serum, Harrill Lab (AID 2283986). The method in brief:
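MCF-7 cells in phenol red-free DMEM with 10% charcoal-stripped FBS, exposed 24 h across an eight-point dilution series. Caspase-3/7 activation imaged with CellEvent Green by high content imaging; bidirectional fitting against DMSO.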

The next experiment has as its system DIO1 (gene 1733). Kind of experiment: CCTE_GLTED_hDIO1: CCTE's human Deiodinase 1 (DIO1) Inhibition Assay, Great Lakes Toxicology and Ecology Division (GLTED) Lab (AID 2283987; active = hit-call score of the fitted dose curve at least 0.9, where 1 is the maximum;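 also: isolated human DIO1 enzyme in a cell-free setup rather than cells; enzyme activity read as free iodide liberated from substrate via Sandell-Kolthoff colorimetry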). The method in brief:
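Steps: human DIO1 enzyme plus test chemical, 3 h incubation; free iodide then quantified in a second Sandell-Kolthoff step by absorbance. DMSO served as negative control and baseline.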

Records with an inconclusive call do not appear. Calls of active or inactive are those of the source. The calls were made as follows, unless noted: active = hit-call score of the fitted dose curve at least 0.9, where 1 is the maximum; inactive = score below 0.9.

Ratio of Nucleoli Translocation and Cytoplasm, AR (gene 367), sequence (P10275 whole entry, looked up): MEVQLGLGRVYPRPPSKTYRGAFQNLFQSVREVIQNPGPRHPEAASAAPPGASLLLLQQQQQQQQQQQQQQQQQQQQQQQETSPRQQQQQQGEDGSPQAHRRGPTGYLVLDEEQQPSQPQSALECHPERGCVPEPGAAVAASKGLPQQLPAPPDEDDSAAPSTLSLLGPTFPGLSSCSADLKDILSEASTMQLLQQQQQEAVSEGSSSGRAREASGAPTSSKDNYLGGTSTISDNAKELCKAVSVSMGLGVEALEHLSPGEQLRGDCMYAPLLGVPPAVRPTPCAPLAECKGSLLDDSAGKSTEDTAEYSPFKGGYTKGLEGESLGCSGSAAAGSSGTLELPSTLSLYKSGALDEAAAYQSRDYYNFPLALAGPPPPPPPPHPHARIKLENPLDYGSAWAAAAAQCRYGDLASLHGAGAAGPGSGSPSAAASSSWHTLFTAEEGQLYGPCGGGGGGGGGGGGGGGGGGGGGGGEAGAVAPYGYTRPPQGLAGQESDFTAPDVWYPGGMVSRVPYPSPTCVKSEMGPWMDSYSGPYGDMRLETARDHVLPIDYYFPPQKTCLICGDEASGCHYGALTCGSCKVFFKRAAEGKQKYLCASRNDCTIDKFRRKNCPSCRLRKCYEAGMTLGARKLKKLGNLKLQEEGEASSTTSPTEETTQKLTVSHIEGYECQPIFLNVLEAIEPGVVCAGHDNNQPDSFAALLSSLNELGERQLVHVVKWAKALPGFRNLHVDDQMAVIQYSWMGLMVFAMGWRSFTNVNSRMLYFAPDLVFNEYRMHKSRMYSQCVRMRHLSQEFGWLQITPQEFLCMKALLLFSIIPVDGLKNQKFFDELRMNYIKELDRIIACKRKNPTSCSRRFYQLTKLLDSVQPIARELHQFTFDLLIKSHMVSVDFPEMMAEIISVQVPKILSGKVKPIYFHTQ

What is called AC50 is the midpoint of the concentration-response curve, whichever way the signal moves. For `CCCCC(CC)CN1C(=O)C2C3C=CC(C3)C2C1=O` (stereo not given), the compound was classed as inactive in experiment [1], in experiment [2], in [5], in experiment [6], in experiment [7] and in experiment [8]. In addition, the compound was called inactive in experiment [9] and in [10]. Also, the AC50 in experiment [3] and in [4] was 30.1 µM (active) in each case.

On to `CCCOC(=O)c1ccc(C(=O)OCCC)nc1`, for which the outcome in experiment [11], in experiment [12], in experiment [5], in experiment [6] and in experiment [13] was inactive.

In the case of `CC(C)(c1ccc(O)cc1)c1ccc(O)cc1`, the outcome in experiment [14], in experiment [15], in experiment [16], in [17], in [18] and in [19] was inactive. Also, the outcome in experiment [11], in [1], in experiment [5], in [6], in [13] and in experiment [9] was inactive. Also, in experiment [10], the result was inactive. The AC50 was 86.7 µM (active) in [12], 5.7 µM (active) in experiment [3], 5.7 µM (active) in experiment [4] and 6.17 µM (active) in experiment [7].

As for `CCOC(=O)C(C)Oc1ccc(Oc2nc3ccc(Cl)cc3o2)cc1` (stereo not given), the outcome in experiment [11], in [5] and in [6] was inactive.

`S=C([S-])NCCNC(=S)[S-].[Mn+2]`: the outcome in [14], in experiment [15], in [16], in experiment [17], in experiment [18] and in experiment [19] was inactive. Besides, the result in experiment [5], in experiment [6] and in experiment [13] was inactive. The AC50 with DIO1 (gene 1733) was 35.7 µM (active).

Regarding `c1ccc2[nH]c(-c3cscn3)nc2c1`, the result in [12], in [5], in [6] and in [13] was inactive.

Turning to `CCN(CC)C(=O)c1cccc(C)c1`, the outcome in experiment [5], in [6] and in experiment [13] was inactive.

On to `COCCO`, for which the outcome in experiment [5] and in experiment [6] was inactive.

Take `C#C[C@]1(O)CC[C@H]2[C@@H]3CCC4=CC(=O)CC[C@@H]4[C@H]3CC[C@@]21CC`: the outcome in experiment [5], in experiment [6] and in experiment [13] was inactive.

In the case of `CCOC(=O)c1ccc(O)cc1`, the outcome in experiment [5], in experiment [6] and in experiment [13] was inactive.

`CC(=O)[C@H]1CC[C@H]2[C@@H]3CCC4=CC(=O)CC[C@]4(C)[C@H]3CC[C@]12C`: the call in experiment [1], in experiment [2], in experiment [5], in experiment [6] and in experiment [13] was inactive.

Consider `C[C@]12C[C@H](O)[C@H]3[C@@H](CCC4=CC(=O)CC[C@@]43C)[C@@H]1CC[C@@H]2C(=O)CO`, for which the result in [2], in experiment [5], in [6] and in experiment [13] was inactive.

With `CCOC(=O)C(C)Oc1ccc(Oc2cnc3cc(Cl)ccc3n2)cc1` (stereo not given), the result in experiment [5] and in experiment [6] was inactive.

For `O=C(O)c1ccccc1`, the compound was classed as inactive in experiment [3], in experiment [4], in experiment [5], in experiment [6], in experiment [13] and in experiment [7]. Also, the outcome in [8], in experiment [9] and in experiment [10] was inactive.

Consider `CCC(C)OC(=O)N1CCCCC1CCO` (stereo not given), for which the outcome in experiment [5] and in experiment [6] was inactive.

For `CCCCC(CC)COC(=O)c1ccccc1C(=O)O` (stereo not given), the result in experiment [1], in experiment [2], in [5] and in experiment [6] was inactive.

`c1ccc(Nc2ccccc2)cc1`: the outcome in [5] and in experiment [6] was inactive.

As to `COC(=O)c1ccc(I)cc1S(=O)(=O)NC(=O)Nc1nc(C)nc(OC)n1`, the result in [5] and in experiment [6] was inactive.

The values are drawn from PubChem BioAssay (EPA / NIEHS).
